Results published in PubChem BioAssay AID1508600 (Functional Genomics Laboratory (NCATS/FGL), 2020).
In all, about 53,000 sequences went through this assay and about 3,700 (7%) were called active.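 The calls were made as follows: active = gene knockdowns whose robust z-score for IL-1 alpha signal is at least 2 or at most -2, so actives lie on both sides; inactive = the rest.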 Only a selection was taken, and actives are over-represented in it overall.

experiment: Components of the Cytosolic LPS Sensing Pathway: Gene Identification via Genome-wide siRNA Screen; details: RAW264.7 macrophages, IL-1a HTRF, actives lie on both sides, screened at 100 nM (by protocol), cells primed 5 h with Pam3CSK4 first;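 also: robust z of the log signal after scaling to non-targeting control siRNA wells of the plate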
Summary of the method: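 Supernatant IL-1a by HTRF from RAW264.7 cells primed with Pam3CSK4 (5 hours) and transfected with LipidA (24 hour) after 48h siRNA knockdown at 100 nM; cell viability checked with CellTiter-Glo.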

z-score, active:
CCUGCUUGCCAACACCAUATT against Slc39a13 -2.2, GGGCUAUUAAAUGAUUUCATT against Pax1 5, GUUUUUCUGGGCAAUUUUATT against Olfr739 2.11, GGGAAGGAGAGUAUUCCAATT against Mrpl14 3.44, GGACCAUUCUGGCUACUCATT against Ankrd34b -2.17, GGAGUGUUUUGCAGUUUUATT against Dcstamp 4.39, GCUGUGCAGCCACAAGUGATT against Gpr142 8.63, GCCCAGAGUUACGAGUAUGTT against Aacs 2.23, GGUGUGAUGCUUGAGUGUCTT against Skint3 2.08, GGUUGUGCAACACAGCUCUTT against Olfr218 -2.31, GGUCUUAUGUAAGUGGUAUTT against Ociad1 -2.03, GGCUGGAUGUAGAAAAUAUTT against Aspm -2.1, GGACUAAAUGGUCAAGAUUTT against Rbm8a -2.74, GGACCUUUCAUCAACCCAUTT against Olfr676 2.13, GAGAAACAACAAUUUGGGATT against Gm20815 2.07, GGCAAUCCCAUAGAGGCUGTT against Mief2 -2.64, CGGCAUGUCCUUCAUCGCUTT against Proser2 -2.89, GGAGUGAUGUCCAUACUGGTT against Leap2 -2.57, GGUGGUUUGUGAUGAAAAUTT against Pabpc1 2.11, GGAAUAAAGCUCAUCUACGTT against Slc43a2 2.09, GGCUCUAAAACUGUCAGACTT against Scp2d1 2.25, GGAGGAUAAGGAUACAGUATT against Cspg5 2.27

z-score, inactive:
GCACUAAUACUAACCAUGGTT against Rhox12 0.788, GGAACUUGGGCAUUCCAGATT against Adck2 -0.676, GGUGUGUGCAGGACUAAAUTT against Cacng3 0.955, GCUUGUUCGGGAAUCUUAUTT against Olfr292 0.116, GCAUCAUACCACUGUGUUUTT against Obox1 -1, GCAUGUUAAGCCUUGUAUATT against Tnpo1 -1.67, GGUCUACAGCUACCUGAAUTT against Npc2 0.105, GCAUAAUAAGCCAAUUCUGTT against Med17 -0.355, CCAGAUUAUGACAAAGCGUTT against Glyat -0.0538, GGAUGUCAACAUUCGAGAUTT against Tmem231 0.993, GGCCAUUAAAUUUAUCAACTT against Aldh3a1 1.61, CCGGCAGACCUGUGACAUUTT against Rgs14 0.0166, GAUUUAGCUUGGUGAACCGTT against Thoc6 0.754, GGAUGAAGAUGAAAAGGAATT against Ube3a -0.519, GGCCCAAACACGUGUAAAATT against Kdm5b 0.322, GCCUGAUUGACUUAGAGUCTT against Eps8 0.821, GCUCCUAGGAACUUGGUUATT against Pacsin2 0.687, CCUCAUAGGCUUGACAAUUTT against Exoc2 -0.0626, GCAGGUUGCUAUGCAUAUGTT against 9930038B18Rik 0.722, GGCAGAAAGCAGAAACAGUTT against Mok -0.901, CCGGAAGAGCUUGCUUUAUTT against Sgpp2 1.19, GCCCAGUUUGUCACAAAGCTT against Sorl1 -0.276, GCUAUGACAGUUAUGCUACTT against Cirbp 0.874, GCGGCUUUGGCAAUUCUCUTT against Olfr1361 -1.13, GCAACUGAAUUCCAGUUUUTT against Ugt1a2 -0.0905, GGAGCUCCAUGACAUGUUUTT against Stx3 -0.37, GCCAGUACUUAGGUCUAAGTT against Mrps25 1.24, GGAAGAAUCGCUGCUACCGTT against Mrpl20 1.06, GGUAAAAUUGUCCAAGGAATT against Clec2i -0.109, GCAACAUAUGGUAUACUGUTT against Mdm4 1.41, GGCUUUCAAGAUUCAGUGATT against Gsta1 0.103, GGAGGUGGAAUCUUUCCCUTT against Aplp1 -1.68, CGACACCUAAGUUCAGCACTT against Mief2 -1.91, GGUUAAAGGAGCAGUCUAUTT against Dbn1 0.636, GCAGCAGUGAAAUAGCUUCTT against Eya1 -0.643, GGACUCCUUCCACCACAAUTT against Aifm2 -0.2, GUCCCUGAACCUGUGGUAUTT against Emp3 1.26, GGCAGACCCAUAAUUAAUCTT against Arsk -0.567, GCUGGAAUAUAGGAAUGUCTT against Pex11g -0.0512, CCUUAGGAUAGAAACAAAGTT against Mypn 1.01, GCUAACUUGCUCAUGCAAATT against Txlnb -0.00758, GGAGGAUUCAUGCUUUGUUTT against Morc2b 0.238, GGUUUUGCCAAGGACGCAGTT against Ngf 0.124, GGACCAGAUUGCUAAUGAGTT against Fam13a -0.0932, GGAAUGUGGUUUCCUGUUATT against Fscn3 0.502, GGAUGCCUAUCACAAGCAGTT against Pacsin1 -0.478, GCACAACGGUUCGUUGUUATT against 4933427E11Rik -1.17, GGCCAUGAAUAUGGAGUCCTT against Cptp 0.623, GGUGAUCUUAGAUUUGAUUTT against Qsox2 -0.401, GGAUACAUGUGGUGCCAAUTT against Banf1 -0.529, GGUCAACUCUAAGAUGCUGTT against 9930012K11Rik 1.35, GGCCUCUUCACUUAUGUAUTT against Inha -0.22, GGACAAAAUAAUGCUUUCUTT against Cnnm1 0.0436, CCAACACGUUGCACAGAGUTT against A830073O21Rik 0.611, GGGAACUUUUUUGAUGGGCTT against Psmb2 -1.13, GGCCUACGACAAAUCCAAATT against Csrp2 1.14, GGAUUAAGUGGUCAAAUGATT against Ugt2b36 -0.62, GCCGACUUUAAUGACUGCUTT against Cmtm4 1.71, GGAUCAACCUAGAAGCUUGTT against Strada -0.192, CGUGACAUGCACGACUUCUTT against Tac2 1.49, GGUGCUGAAGAAGCACCAUTT against Stat5a 0.271, GGUUAUAGCUUCAAUAGCUTT against Bphl -0.61, CCUCAUUUCCAAACUCAAATT against Fbxw13 -0.491, GGUUCACAAUGGAUUAUGATT against Lrrc25 -1.68, CGACUAUAGACUCUUGAAUTT against 1810037I17Rik 0.573, GGACAGUUAAUGUUUCUGUTT against Clptm1l 0.254, GGUGAUAUCUUUCCAUCUUTT against Wiz -0.176, GGUACUACACCUUUGAUGATT against Fibp -0.497, CCUAUGUCACUAAGGCACGTT against Nudt13 0.482, GGGACUUUGUAAACAGUUUTT against Eci2 1.61, GGAUAUCAUCAUGUCUUUCTT against Otop1 1.29, GAAUGUCUGAGCAAGGAGGTT against Arpp21 0.227, CCCUUUCGGGCAAUGGACUTT against Olfr986 -0.0157, CGCAAGAGUUCCUUUUUUUTT against Sla 0.671, GGAGUUUAAGAAGACGCACTT against Slc26a3 1.62, GGGCAAGUUUUUUUUUCUUTT against Sf3a2 0.586, GCCAAACAUUGGUGGACAUTT against H2-D1 0.835, GGCAGCUUUGGAACAACUATT against Zc3h14 -0.477, GCUACAAGACUUUUACCAGTT against Tnfsf18 -0.0821, CCUCAAGAUAAACCGACAATT against Bard1 0.388, GGUGAAAAGGUUGAUGUCATT against Spertl -0.368, GGUUACUCCUUUUUAUGUATT against Bex1 -1.1, GGUCAUGGUUAUUUUGUUATT against Plekhg2 0.929, GGCUGAAAAAUGCUUGAUUTT against Dhdds -1.14, GGAGAAAUGGGUAAAAACUTT against Paral1 0.296, GGGUGUCACAAAAUAAAAUTT against Sigirr -0.245
